# Results published in PubChem BioAssay AID651658 (Broad Institute, 2012).
# Screen size: about 340,000 compounds; about 5,100 (1.5%) were called active. The sample as a whole holds a higher share of actives than the screen did. Values without a mark were called inactive.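 Rule for the calls: active = mean Tm shift, scaled 0 neutral to 100 positive control, at about 1.3% or above, every replicate too (limit read from the data); inconclusive = no clear call, values can overlap the other calls; inactive = the rest.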
# Biological target: Fibroblast growth factor 22 (Homo sapiens) (UniProt Q9HCT0)
# Assay: binders of human FGF22 protein, primary screen, FGF22 synaptogenesis inhibitor project, biophysical, thermal shift, single point (AID 651658)
# Settings: recombinant FGF22 thermal shift, SYPRO orange fluorescence, at 9.99 µM, stronger effect = higher value
# Fibroblast growth factor 22 (Homo sapiens), sequence (Q9HCT0 whole entry, looked up): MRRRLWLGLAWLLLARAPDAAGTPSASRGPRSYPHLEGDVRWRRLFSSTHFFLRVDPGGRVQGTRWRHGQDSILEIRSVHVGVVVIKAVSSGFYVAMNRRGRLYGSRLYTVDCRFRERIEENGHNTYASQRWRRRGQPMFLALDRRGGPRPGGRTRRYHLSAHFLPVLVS
row,SMILES,"activity (Tm shift, normalised)"
1,C/C=C/c1ccc(C2[C@@H]3CN(S(C)(=O)=O)C[C@H]2N3)cc1 (stereo not given in full),"0.016% [percent of sucrose octasulfate shift, DMSO zero]"
2,C/C=C/c1ccc(C2[C@@H]3CN(Cc4cncnc4)C[C@H]2N3)cc1 (stereo not given in full),"-0.323% [percent of sucrose octasulfate shift, DMSO zero]"
3,O=C(c1ccccc1[N+](=O)[O-])N1CCC2(CC1)OCCO2,-0.032%
4,COc1cccc(-c2ccc3n(c2=O)C[C@H]2[C@H](CO)[C@@H](C(=O)O)[C@@H]3N2C(=O)c2cnccn2)c1,-0.009%
5,COc1cccc(-c2ccc3n(c2=O)C[C@@H]2[C@@H](CO)[C@H](C(=O)O)[C@H]3N2C(=O)c2cnccn2)c1,-0.051%
6,Cc1cccc(-n2c(C)nc3cc(C(=O)N4CCC5(CC4)OCCO5)ccc32)c1,0.173%
7,Cc1ccc(-c2cc(C(=O)N3CCC4(CC3)OCCO4)no2)cc1,43.1% (active)
8,C[C@]12CCC3C(CC[C@H]4[C@H](O)[C@H](O)CC[C@]34C)C1CCC2=O (stereo not given in full),42.7%
9,COC(=O)[C@H]1[C@H](CO)[C@H]2Cn3c(ccc(-c4cccc(F)c4)c3=O)[C@@H]1N2Cc1ccccc1,-0.258%
10,CCN(CC)C(=O)[C@@H]1C=C2c3cccc4[nH]c(Br)c(c34)C[C@H]2N(C)C1,0.114%
11,O=C(O)[C@H]1[C@H](CO)[C@H]2Cn3c(ccc(-c4ccccc4)c3=O)[C@@H]1N2S(=O)(=O)c1ccccc1F,0.019%
12,CC(CC(C#N)(c1ccccc1)c1ccccc1)N1CCCCC1 (stereo not given),43.4% (active)
13,COC(=O)[C@H]1[C@H](CO)[C@H]2Cn3c(ccc(-c4ccccc4F)c3=O)[C@@H]1N2C(=O)C1CCC1,0.081%
14,O=C(Cc1ccccc1)N1CCCCN2[C@H](CO)[C@H](c3ccc(C#Cc4ccccc4)cc3)[C@H]2C1,-0.682%
15,c1ccc(C(CN2CCCCC2)c2ccccc2)cc1,-0.37%
16,COC(=O)[C@@H]1[C@@H](CO)[C@@H]2Cn3c(ccc(C4=CCCCC4)c3=O)[C@H]1N2CC1CC1,0.126%
17,O=C(c1ccccc1)C(O)(CN1CCCCC1)c1ccccc1 (stereo not given),-0.158%
18,COC(=O)[C@@H]1[C@@H](CO)[C@@H]2Cn3c(ccc(-c4ccc(F)cc4)c3=O)[C@H]1N2C(C)=O,-0.001%
19,C[C@]12CCCCC1=CC(=O)C1C2CC[C@@]2(C)C1C[C@@H](F)[C@@H]2O (stereo not given in full),43.1% (active)
20,CC=C(C)C(=O)OC1CCN2CC=C(COC(=O)C(O)(C(C)OC)C(C)(C)O)C12 (stereo not given),43.1% (active)
